# Laboratory results published in the supplement of paper PMC10338343.
# ± gives the standard deviation.
# System: MILI (PIWIL2) piRISC loaded with piRNA #1 (26 nt)
# Test: pre-steady-state target cleavage rate (min^-1); guide: piRNA #1 5'p-UGAGGUAGUAGGUUGUAUAGUAUCCA; MIWI and MILI are mouse PIWI proteins and EfPiwi is from a freshwater sponge; tags in brackets are library labels; higher = faster piRNA-guided slicing of the target
# Details: auxiliary factor: 500 nM mouse GTSF1
# How it was run: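 Sequencing of uncleaved targets, normalised to depth and to weakly complementary targets, was the readout of this Cleave-'n-Seq assay. A transcribed, DNA-blocked target RNA library (0.1 nM) was mixed with 1 nM active affinity-purified piRISC carrying one synthetic guide, with or without 500 nM GTSF1 partner protein, in HEPES–potassium acetate buffer at 33 °C for 0–8 or 0–960 min. Three trials were pooled, k3 was capped at 0.0001 min^-1, and a burst-and-steady-state fit gave the pre-steady-state cleavage rate.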
row,Sequence,pre-steady-state target cleavage rate
1,GGAGACCUAUGUAUACAACCUAUCUACCUCA,0.0415 ± 0.01
2,GGAGACCUAUCUAUACAACCUACAUCCUCA,0.0186 ± 0.0046
3,GGAGACCUAACUAAACAUCCUACUACCUCA,0.216 ± 0.036
4,GGAGACCUAUGUAUACAACGUUCUACCUCA,0.00392 ± 0.0018
5,GGAGACCUAUCUAUACAACCUACUUGCUCA,0.109 ± 0.023
6,GGAGACCUAUGUAUACAACCUGCUACCUCA,0.0059 ± 0.0023
7,GGAGACCAUUGUAUACAACCUACUACCUCA,0.0325 ± 0.0067
8,GGAGACCUAUGAAUACGACCUACUACCUCA,0.00583 ± 0.0037
9,GGAGACCUAUGUAUACUACCUUCUACCUCA,0.00348 ± 0.0016
10,GGAGACCUAUCUUUACAACCUACUACCUGA,0.0554 ± 0.012
11,GGAGACCUAUGAUUACAACCUACAUCCUCA,0.00278 ± 0.0025
12,GGAGACCAUACAAUACAACCUACUAGCUCA,0.181 ± 0.029
13,GGAGACCUAUGAUUACAACCUACUCCUCA,< 0.0001
14,GGAGACCUAUGAAUAGAAGCUACUACCUCA,0.0046 ± 0.0022
15,GGAGACCUAUGAUAACAACCUACUACCUGCA,0.00443 ± 0.0033
16,GGAGACCUAUGUUUACAACCUACUACGUCA,0.00415 ± 0.0018
17,GGAGACCUAUGUAUACAUCCUACUACCACA,0.163 ± 0.017
18,GGAGACCUAUGUAUACAACCUACCUACCUCA,0.0358 ± 0.0076
19,GGAGACCUAUGAUAUGAACGCUACUACCUCA,< 0.0001
20,GGAGACCUUACUAUACAUCCUACUACGUCA,0.141 ± 0.022

row,Sequence,pre-steady-state target cleavage rate
1,GGAGACGAUACAAUACAACCUACUAGCUCA,0.137 ± 0.023
2,GGAGACCUAUGUAUACAACGUACUACCACA,0.00942 ± 0.003
3,GGAGACCUAACUAUACUAGCUACUACCUCA,0.12 ± 0.015
4,GGAGACCUAUGAUAACAACCUACUACACUCA,0.00558 ± 0.0031
5,GGAGAGGAGACUAUACAACCUACUACCUCA,0.25 ± 0.052
6,GGAGACCUAUGUAUACUAGCUACUACCUCA,0.0336 ± 0.0059
7,GGAGACCUAUGAUAUGAACCUACUACGUGA,< 0.0001
8,GGAGACCUAACUAUAGAACCUACUACCUCA,0.131 ± 0.021
9,GGAGACCUAUGAUUACAACCUACUAGCCUCA,0.00776 ± 0.0028
10,GGAGACCUAUCUAUACAACCUAGUACCACA,0.00922 ± 0.0045
11,GGAGACCUAUGAUAUGUUGCUACUAGGACA,< 0.0001
12,GGAGACCUAUGAAAACAACCUACUUCCUCA,0.00368 ± 0.002
13,GGAGACCUAUGAUAUGAACCUACCUACCUCA,< 0.0001
14,GGAGACGAUACUAUACAUGGUACUACCUCA,0.00601 ± 0.0019
15,GGAGACCUAUGAUAUGAACCUAGAUGGAGA [g9:g14:cont:t1A],< 0.0001
16,GGAGACCUAACUAUACUACGUACUACCUCA,0.0154 ± 0.0042
17,GGAGACCUAACAAUACAACCUACUUCCUCA,0.0651 ± 0.019
18,GGAGUGCAUACUUUACAACCUACUACCUCA,0.166 ± 0.0083
19,GGAGACCUAUCUAUACAUCCUACUAGCUCA,0.125 ± 0.019
20,GGAGACCUAUGUUUACAACCUACUACCUCA,0.0117 ± 0.0031
